Consider 18 compounds from PubChem BioAssay (EPA / NIEHS).

The target of experiment [1] is human Ephrin type-A Receptor 1 (EphA1), EPHA1 (gene 2041) (UniProt P21709). The experiment can be described thus: NVS_ENZ_hEphA1: NovaScreen (NVS) Enzymatic Assay for human Ephrin type-A Receptor 1 (EphA1) (AID 2283158).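 Also: activity is signal loss versus DMSO meaning EphA1 kinase inhibition.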 In outline: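 Here the EphA1 protein is recombinant and the substrate fluorescent, with electrophoretic separation before fluorescence detection at 1 hour. Signal loss against DMSO defines activity; plate controls included; follow-up concentration series reach 50 uM.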
Sequence of human Ephrin type-A Receptor 1 (EphA1), EPHA1 (gene 2041) (P21709 whole entry, looked up): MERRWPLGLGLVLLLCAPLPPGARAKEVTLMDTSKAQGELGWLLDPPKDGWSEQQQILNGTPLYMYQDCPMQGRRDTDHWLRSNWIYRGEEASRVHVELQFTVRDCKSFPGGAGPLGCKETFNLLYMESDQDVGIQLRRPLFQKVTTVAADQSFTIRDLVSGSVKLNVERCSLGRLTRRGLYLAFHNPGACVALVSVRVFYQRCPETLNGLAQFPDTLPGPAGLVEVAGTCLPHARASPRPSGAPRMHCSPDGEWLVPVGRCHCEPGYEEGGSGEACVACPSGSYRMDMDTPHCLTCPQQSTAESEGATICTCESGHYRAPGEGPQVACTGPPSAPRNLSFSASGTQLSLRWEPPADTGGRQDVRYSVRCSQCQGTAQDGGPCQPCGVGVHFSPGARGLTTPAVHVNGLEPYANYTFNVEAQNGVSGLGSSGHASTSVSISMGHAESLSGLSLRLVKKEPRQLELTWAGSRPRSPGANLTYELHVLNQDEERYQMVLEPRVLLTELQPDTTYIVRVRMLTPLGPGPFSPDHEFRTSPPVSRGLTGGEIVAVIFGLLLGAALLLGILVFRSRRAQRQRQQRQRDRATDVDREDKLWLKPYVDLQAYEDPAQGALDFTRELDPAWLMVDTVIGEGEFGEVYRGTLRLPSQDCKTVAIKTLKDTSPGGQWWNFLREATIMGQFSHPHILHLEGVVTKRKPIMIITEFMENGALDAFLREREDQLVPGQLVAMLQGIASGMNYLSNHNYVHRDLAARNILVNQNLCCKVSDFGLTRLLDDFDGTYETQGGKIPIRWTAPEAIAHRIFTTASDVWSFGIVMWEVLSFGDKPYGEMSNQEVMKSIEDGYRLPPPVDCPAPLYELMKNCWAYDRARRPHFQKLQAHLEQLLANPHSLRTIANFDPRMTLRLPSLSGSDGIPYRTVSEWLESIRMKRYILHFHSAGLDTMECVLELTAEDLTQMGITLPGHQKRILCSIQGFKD

For experiment [2], the target named is human Epidermal Growth Factor Receptor (EGFR), EGFR (gene 1956) (UniProt P00533). Put plainly: NVS_ENZ_hEGFR: NovaScreen (NVS) Enzymatic Assay for human Epidermal Growth Factor Receptor (EGFR) (AID 2283151). The gist of the method:
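Cell-free kinase assay, fluorescence plus electrophoretic mobility shift separating substrate and product, read 1 hour after dosing; loss of signal vs DMSO. Duplicate screen at 25 uM, then concentration-response to 50 uM.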

Experiment [3] concerns the target human Esterase Plasma (ES), BCHE (gene 590) (UniProt P06276). Put plainly: NVS_ENZ_hES: NovaScreen (NVS) Enzymatic Assay for human Esterase Plasma (ES) (AID 2283157). The gist of the method: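 Esterase from human plasma, cell-free, colorimetric absorbance read 0.25 h after dosing. Screened at 25 uM in duplicate, with threshold-passing chemicals run in concentration-response up to 50 uM; loss of signal fitted versus DMSO.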

In experiment [4] the target is human Colony Stimulating Factor 1 Receptor (CSF1R), CSF1R (gene 1436) (UniProt P07333). The experiment can be described thus: NVS_ENZ_hCSF1R: NovaScreen (NVS) Enzymatic Assay for human Colony Stimulating Factor 1 Receptor (CSF1R) (AID 2283150). As for the experimental part:
(§1) NVS_ENZ_hCSF1R is a biochemical, single-readout assay that uses extracted gene-proteins in a cell-free assay. Measurements were taken 1 hour after chemical dosing in a 384-well plate.NVS_ENZ_hCSF1R is one of one assay component(s) measured or calculated from the NVS_ENZ_hCSF1R assay. It is designed to make measurements of enzyme activity, a form of enzyme reporter, as detected with fluorescence intensity signals by Fluorescence and electrophoretic mobility shift technology.Data from the assay component NVS_ENZ_hCSF1R was analyzed into 1 assay endpoint. This assay endpoint, NVS_ENZ_hCSF1R, was analyzed in the positive analysis fitting direction relative to DMSO as the negative control and baseline of activity. Using a type of enzyme reporter, loss-of-signal activity can be used to understand changes in the enzymatic activity as they relate to the gene CSF1R. Furthermore, this assay endpoint can be referred to as a primary readout, because this assay has produced multiple assay endpoints where this one serves a enzymatic activity function. To generalize the intended target to other relatable targets, this assay endpoint is annotated to the kinase intended target family, where the subfamily is receptor tyrosine kinase.
Binding assays used specific radioligands (tritiated, iodinated) with non-radioactive competitive displacement ligands in agonist or antagonist protocols (as indicated) and various reference compounds and inhibitors to titrate specific binding to receptors and transporters. Most enzyme assays (CYPs, kinases, phosphatases, proteases, HDACs) used recombinant protein and specific substrates (fluorescence mostly, some colorimetric and radioactive) and inhibitors, followed by a biochemical separation of substrate and product. All assays for the biochemical HTS were initially run in duplicate at a single concentration (10 uM for CYP450 assays and 25 uM for all others). […]

The target of experiment [5] is human Dual Specificity Protein Phosphatase 3 (DUSP3), DUSP3 (gene 1845) (UniProt P51452). Put plainly: NVS_ENZ_hDUSP3: NovaScreen (NVS) Enzymatic Assay for human Dual Specificity Protein Phosphatase 3 (DUSP3) (AID 2283152).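 Also: phosphatase activity of recombinant human DUSP3 on a fluorogenic substrate without cells.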 On the procedure: NVS_ENZ_hDUSP3 is a biochemical, single-readout assay that uses extracted gene-proteins in a cell-free assay. Measurements were taken 0 hour after chemical dosing in a 96-well plate.NVS_ENZ_hDUSP3 is one of one assay component(s) measured or calculated from the NVS_ENZ_hDUSP3 assay. It is designed to make measurements of enzyme activity, a form of enzyme reporter, as detected with fluorescence intensity signals by Fluorescence technology.Data from the assay component NVS_ENZ_hDUSP3 was analyzed into 1 assay endpoint. This assay endpoint, NVS_ENZ_hDUSP3, was analyzed in the positive analysis fitting direction relative to DMSO as the negative control and baseline of activity. Using a type of enzyme reporter, loss-of-signal activity can be used to understand changes in the enzymatic activity as they relate to the gene DUSP3. Furthermore, this assay endpoint can be referred to as a primary readout, because this assay has produced multiple assay endpoints where this one serves a enzymatic activity function. To generalize the intended target to other relatable targets, this assay endpoint is annotated to the phosphatase intended target family, where the subfamily is dual-specific phosphatase.
Sequence of human Dual Specificity Protein Phosphatase 3 (DUSP3), DUSP3 (gene 1845) (P51452 whole entry, looked up): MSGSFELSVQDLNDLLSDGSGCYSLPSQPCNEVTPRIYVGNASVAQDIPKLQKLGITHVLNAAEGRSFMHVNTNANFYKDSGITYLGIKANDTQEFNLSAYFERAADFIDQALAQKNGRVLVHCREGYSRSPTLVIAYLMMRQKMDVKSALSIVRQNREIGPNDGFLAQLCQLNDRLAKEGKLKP
Binding assays used specific radioligands (tritiated, iodinated) with non-radioactive competitive displacement ligands in agonist or antagonist protocols (as indicated) and various reference compounds and inhibitors to titrate specific binding to receptors and transporters. Most enzyme assays (CYPs, kinases, phosphatases, proteases, HDACs) used recombinant protein and specific substrates (fluorescence mostly, some colorimetric and radioactive) and inhibitors, followed by a biochemical separation of substrate and product. All assays for the biochemical HTS were initially run in duplicate at a single concentration (10 uM for CYP450 assays and 25 uM for all others). […] Each assay was run with positive and negative controls, and concurrent controls on every plate. The follow-up (secondary) screen tested active chemical-pairs in concentration series, as well as a few additional assays not tested in the primary screen, some selected negative inactives, and several cases re-run in the concentration series for confirmatory purposes.

Experiment [6] deals with human Elastase, ELANE (gene 1991) (UniProt P08246). Put plainly: NVS_ENZ_hElastase: NovaScreen (NVS) Enzymatic Assay for human Elastase (AID 2283153). The gist of the method:
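Cell-free elastase from human neutrophils, 1.5 h after dosing, activity read by absorbance. Primary screen in duplicate at 25 uM; hits (e.g., 30% inhibition) rerun in singleton concentration-response up to 50 uM, fitted versus DMSO.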

For experiment [7], the target named is human Ephrin type-A Receptor 2 (EphA2), EPHA2 (gene 1969) (UniProt P29317). The experiment can be described thus: NVS_ENZ_hEphA2: NovaScreen (NVS) Enzymatic Assay for human Ephrin type-A Receptor 2 (EphA2) (AID 2283155). On the procedure: as §1, with “NVS_ENZ_hEphA2” for “NVS_ENZ_hCSF1R”, “plate.NVS_ENZ_hEphA2” for “plate.NVS_ENZ_hCSF1R”, “NVS_ENZ_hEphA2,” for “NVS_ENZ_hCSF1R,”, “EPHA2.” for “CSF1R.”, “kinase. […]” for “kinase.”

Experiment [8] concerns the target human Casein Kinase 1-delta (CK1D), CSNK1D (gene 1453) (UniProt P48730). The experiment can be described thus: NVS_ENZ_hCK1D: NovaScreen (NVS) Enzymatic Assay for human Casein Kinase 1-delta (CK1D) (AID 2283148). On the procedure: as §1, with “NVS_ENZ_hCK1D” for “NVS_ENZ_hCSF1R”, “plate.NVS_ENZ_hCK1D” for “plate.NVS_ENZ_hCSF1R”, “NVS_ENZ_hCK1D,” for “NVS_ENZ_hCSF1R,”, “CSNK1D.” for “CSF1R.”, “serine/threonine” for “receptor tyrosine”, “kinase. […]” for “kinase.”

Experiment [9] deals with human Ephrin type-B Receptor 2 (EphB2), EPHB2 (gene 2048) (UniProt P29323). Put plainly: NVS_ENZ_hEphB2: NovaScreen (NVS) Enzymatic Assay for human Ephrin type-B Receptor 2 (EphB2) (AID 2283156). The gist of the method:
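Recombinant kinase with fluorescent substrate, product separated by electrophoretic mobility shift, read 1 h after dosing. Duplicate 25 uM screen, then singleton concentration-response to 50 uM max; loss of signal versus DMSO.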

Records with an inconclusive call do not appear. Activity calls are given as the source filed them. The calls were made as follows: active = hit-call score of the fitted dose curve at least 0.9, where 1 is the maximum; inconclusive = response in the unintended direction; inactive = score below 0.9.

Sequence of human Epidermal Growth Factor Receptor (EGFR), EGFR (gene 1956) (P00533 whole entry, looked up): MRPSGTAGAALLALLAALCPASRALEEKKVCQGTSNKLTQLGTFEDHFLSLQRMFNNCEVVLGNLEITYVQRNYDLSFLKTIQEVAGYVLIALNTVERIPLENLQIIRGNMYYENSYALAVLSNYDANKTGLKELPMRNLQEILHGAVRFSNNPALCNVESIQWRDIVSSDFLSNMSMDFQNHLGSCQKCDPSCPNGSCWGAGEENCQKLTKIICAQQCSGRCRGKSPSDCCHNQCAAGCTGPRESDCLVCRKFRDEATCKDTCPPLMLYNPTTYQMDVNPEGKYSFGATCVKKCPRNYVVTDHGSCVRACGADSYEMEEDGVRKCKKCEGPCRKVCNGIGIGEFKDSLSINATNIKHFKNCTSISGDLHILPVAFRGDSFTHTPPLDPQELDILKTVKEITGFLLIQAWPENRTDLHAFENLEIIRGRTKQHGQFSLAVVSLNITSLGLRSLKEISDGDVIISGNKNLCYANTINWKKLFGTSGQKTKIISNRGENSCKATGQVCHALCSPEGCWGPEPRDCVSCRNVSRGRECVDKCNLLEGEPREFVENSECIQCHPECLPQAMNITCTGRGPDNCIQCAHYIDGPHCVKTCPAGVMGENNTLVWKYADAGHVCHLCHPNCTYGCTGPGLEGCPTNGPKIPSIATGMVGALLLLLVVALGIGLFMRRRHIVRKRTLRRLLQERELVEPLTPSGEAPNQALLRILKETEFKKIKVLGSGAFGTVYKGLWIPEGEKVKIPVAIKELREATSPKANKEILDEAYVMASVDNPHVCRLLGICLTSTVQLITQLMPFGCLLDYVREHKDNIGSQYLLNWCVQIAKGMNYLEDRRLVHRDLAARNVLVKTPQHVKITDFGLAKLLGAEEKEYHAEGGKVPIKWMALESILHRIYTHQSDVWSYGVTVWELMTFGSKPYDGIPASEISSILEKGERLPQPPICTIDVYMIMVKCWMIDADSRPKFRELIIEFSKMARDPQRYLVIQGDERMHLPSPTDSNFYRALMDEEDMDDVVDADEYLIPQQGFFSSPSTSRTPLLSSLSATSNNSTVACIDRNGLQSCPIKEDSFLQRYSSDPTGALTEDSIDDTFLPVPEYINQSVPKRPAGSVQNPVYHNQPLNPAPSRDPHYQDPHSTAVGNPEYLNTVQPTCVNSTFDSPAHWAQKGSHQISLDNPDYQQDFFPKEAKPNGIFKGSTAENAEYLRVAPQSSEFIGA
Sequence of human Esterase Plasma (ES), BCHE (gene 590) (P06276 whole entry, looked up): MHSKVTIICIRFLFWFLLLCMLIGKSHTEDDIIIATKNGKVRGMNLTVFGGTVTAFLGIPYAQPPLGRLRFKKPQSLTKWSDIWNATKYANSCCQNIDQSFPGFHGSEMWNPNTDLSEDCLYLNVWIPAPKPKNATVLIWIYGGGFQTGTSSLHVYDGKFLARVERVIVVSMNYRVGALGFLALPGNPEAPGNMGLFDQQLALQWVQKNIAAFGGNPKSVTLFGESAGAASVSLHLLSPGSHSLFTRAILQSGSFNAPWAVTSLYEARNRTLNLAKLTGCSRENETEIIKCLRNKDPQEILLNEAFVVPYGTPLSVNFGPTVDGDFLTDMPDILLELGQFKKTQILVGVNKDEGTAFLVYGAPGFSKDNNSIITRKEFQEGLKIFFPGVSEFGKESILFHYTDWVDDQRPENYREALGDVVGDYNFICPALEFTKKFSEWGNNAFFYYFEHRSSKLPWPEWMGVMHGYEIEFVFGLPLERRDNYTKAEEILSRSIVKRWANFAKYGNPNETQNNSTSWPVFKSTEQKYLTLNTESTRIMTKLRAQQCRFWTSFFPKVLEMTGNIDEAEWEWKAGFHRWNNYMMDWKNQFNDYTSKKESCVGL
Sequence of human Colony Stimulating Factor 1 Receptor (CSF1R), CSF1R (gene 1436) (P07333 whole entry, looked up): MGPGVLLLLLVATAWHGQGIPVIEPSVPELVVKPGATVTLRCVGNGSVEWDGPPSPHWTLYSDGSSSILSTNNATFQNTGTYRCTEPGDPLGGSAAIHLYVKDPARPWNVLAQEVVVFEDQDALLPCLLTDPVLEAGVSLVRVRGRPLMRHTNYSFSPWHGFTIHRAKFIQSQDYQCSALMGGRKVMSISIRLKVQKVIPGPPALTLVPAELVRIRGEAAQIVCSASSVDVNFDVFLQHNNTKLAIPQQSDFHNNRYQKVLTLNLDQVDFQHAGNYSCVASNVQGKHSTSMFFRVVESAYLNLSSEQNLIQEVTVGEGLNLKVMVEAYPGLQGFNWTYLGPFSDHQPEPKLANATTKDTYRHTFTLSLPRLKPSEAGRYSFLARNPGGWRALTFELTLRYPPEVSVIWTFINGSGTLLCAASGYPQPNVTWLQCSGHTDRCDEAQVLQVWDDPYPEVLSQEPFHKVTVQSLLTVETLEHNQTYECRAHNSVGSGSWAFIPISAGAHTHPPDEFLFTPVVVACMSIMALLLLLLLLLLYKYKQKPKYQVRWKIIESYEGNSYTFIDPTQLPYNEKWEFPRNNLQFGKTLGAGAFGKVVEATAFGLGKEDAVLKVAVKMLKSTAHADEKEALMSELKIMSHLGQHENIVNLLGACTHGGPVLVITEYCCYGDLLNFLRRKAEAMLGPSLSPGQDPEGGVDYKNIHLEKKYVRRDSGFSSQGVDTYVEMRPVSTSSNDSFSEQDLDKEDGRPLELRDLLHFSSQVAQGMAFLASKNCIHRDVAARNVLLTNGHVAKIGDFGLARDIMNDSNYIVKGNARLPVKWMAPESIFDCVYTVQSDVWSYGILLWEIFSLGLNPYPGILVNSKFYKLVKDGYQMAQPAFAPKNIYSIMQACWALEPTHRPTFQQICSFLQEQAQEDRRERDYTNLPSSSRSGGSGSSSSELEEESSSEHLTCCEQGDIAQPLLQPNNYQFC
Sequence of human Elastase, ELANE (gene 1991) (P08246 whole entry, looked up): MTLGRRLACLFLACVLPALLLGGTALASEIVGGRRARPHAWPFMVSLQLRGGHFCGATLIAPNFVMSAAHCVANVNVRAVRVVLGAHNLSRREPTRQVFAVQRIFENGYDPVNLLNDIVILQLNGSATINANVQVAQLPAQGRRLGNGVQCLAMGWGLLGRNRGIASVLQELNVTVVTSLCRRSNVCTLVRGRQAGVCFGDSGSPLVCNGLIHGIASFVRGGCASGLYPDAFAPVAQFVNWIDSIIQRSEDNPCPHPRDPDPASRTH
Sequence of human Casein Kinase 1-delta (CK1D), CSNK1D (gene 1453) (P48730 whole entry, looked up): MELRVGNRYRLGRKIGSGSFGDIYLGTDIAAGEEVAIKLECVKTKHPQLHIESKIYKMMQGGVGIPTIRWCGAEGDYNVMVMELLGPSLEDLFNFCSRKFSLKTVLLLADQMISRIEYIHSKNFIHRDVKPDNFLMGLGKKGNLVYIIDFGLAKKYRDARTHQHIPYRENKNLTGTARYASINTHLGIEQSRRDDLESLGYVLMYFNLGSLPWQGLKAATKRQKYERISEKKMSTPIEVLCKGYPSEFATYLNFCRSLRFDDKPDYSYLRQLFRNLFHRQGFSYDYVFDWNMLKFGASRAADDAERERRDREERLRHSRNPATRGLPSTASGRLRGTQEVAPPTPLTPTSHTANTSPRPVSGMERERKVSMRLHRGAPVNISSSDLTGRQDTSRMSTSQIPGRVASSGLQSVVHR

In the case of `O=S(=O)(c1ccc(Cl)cc1)c1cc(Cl)c(Cl)cc1Cl`, in [1], the outcome was inactive.

In general, AC50 refers to the midpoint of the concentration-response curve, whichever way the signal moves. With `c1ccc2sc(SNC3CCCCC3)nc2c1`, the AC50 in experiment [1] is 13.9 µM (active).

As for `Clc1cccc(Cl)c1Cl`, the call in [2] and in experiment [1] was inactive.

Take `CCN(CC)C(=O)C(Cl)=C(C)OP(=O)(OC)OC`: the AC50 in experiment [3] is 25 µM (active).

With `O=[N+]([O-])c1ccc(Nc2ccccc2)cc1`, in experiment [1], the result was inactive.

`Nc1c(Oc2ccccc2)cc(O)c2c1C(=O)c1ccccc1C2=O`: the outcome in [1] was inactive.

In the case of `O=C(N[C@H]1CN2CCC1CC2)c1ccc2c(c1)OCCO2`, the call in experiment [4], in experiment [2] and in experiment [1] was inactive.

With `N#CCCC(Br)(C#N)CBr` (configuration not stated), in experiment [3], the AC50 was 19.2 µM (active).

As to `c1ccc(-c2cccc(-c3ccccc3)c2)cc1`, the AC50 in [1] is 2.51 µM (active).

As to `CCOC(=O)CCN(SN(C)C(=O)Oc1cccc2c1OC(C)(C)C2)C(C)C`, the half-maximal activity concentration (AC50) in experiment [5] was 9.03 µM (active); in experiment [3], 14 µM (active); in experiment [1], 4.87 µM (active).

`CCOP(=O)(OCC)OC(=CCl)c1ccc(Cl)cc1Cl`: the concentration at half-maximal activity (AC50) in [3] is 1.22 µM (active). Further, the compound was classed as inactive in experiment [1].

Take `CC(C)(C#N)N=NC(C)(C)C#N`: the compound was called inactive in experiment [1].

With `CC(C)[N+](=O)[O-]`, in experiment [1], the call was inactive.

On to `O=C(O)C1(c2ccc3c(c2)OC[C@H](Cc2ccc(-c4ccccc4)cc2)[C@H]3O)CCCC1`, for which the AC50 in experiment [5] was 13.8 µM (active); in experiment [6] it was 17.7 µM (active).

Consider `COc1ccccc1N`, for which the compound was called inactive in experiment [1].

Turning to `CNC(=O)CSP(=O)(OC)OC`, the compound was classed as inactive in experiment [1].

In the case of `CCCCCCCCCCCCOS(=O)(=O)O`, the AC50 in experiment [2] is 36.5 µM (active); in experiment [7], 40.8 µM (active).

Regarding `CCCCCCCCCCCCc1cccc(S(=O)(=O)O)c1`, the AC50 is 28.6 µM (active) in experiment [8]; 17.3 µM (active) in [4]; 19.6 µM (active) in experiment [2]; 16.8 µM (active) in experiment [5]; 26.7 µM (active) in [6]; 32.9 µM (active) in experiment [1]. For the same compound, the result in experiment [9] was inactive.
